# Source: PMC11062922 (Nature Chemical Biology, 2023)
# Read-outs that look alike come from different tables or passages of the source.
# Key:
# Parameters in all cases: species or system human, MV4-11 + K-562 + COLO205 + SK-N-BE2 + OVCAR-8
# CDK7 = settings: read-out: apparent Kd, n = 1
# CDKL5 = settings: read-out: apparent Kd; compound concentrations: 100 nM and 1000 nM (sheet 'Samples'), CATDS: 1.7260547192186899E-2; n = 1
# ERCC2 = settings: read-out: apparent Kd, n = 1
# FER = settings: read-out: apparent Kd, n = 1
# PLK4 = settings: read-out: apparent Kd, n = 1
# PRKAA1 = settings: read-out: apparent Kd, n = 1
# PRKAG1 = settings: read-out: apparent Kd, n = 1
# PRKCQ = settings: read-out: apparent Kd, n = 1
# PTK2B = settings: read-out: apparent Kd, n = 1
# PTK2 = settings: read-out: apparent Kd, n = 1
# RPS6KA6 = settings: read-out: apparent Kd, n = 1
# LATS1 = settings: read-out: apparent Kd, n = 1
# MARK4 = settings: read-out: apparent Kd, n = 1
# PRKD2 = settings: read-out: apparent Kd, n = 1
# PRKD3 = settings: read-out: apparent Kd, n = 1
# PRKCD = settings: read-out: apparent Kd, compound concentrations: 100 nM and 1000 nM (sheet 'Samples'), n = 1
# MYLK3 = settings: read-out: apparent Kd; compound concentrations: 100 nM and 1000 nM (sheet 'Samples'), CATDS: 7.6821350503620796E-3; n = 1
# PIP4K2C = settings: read-out: apparent Kd, n = 1
# STK10 = settings: read-out: apparent Kd, n = 1
# DYRK1A = settings: read-out: apparent Kd; compound concentrations: 100 nM and 1000 nM (sheet 'Samples'), CATDS: 1.19408465116969E-2; n = 1
# [1] = compound concentrations:100 nM and 1000 nM (sheet 'Samples')
smiles,measurement,setting,value
Cc1ccccc1-n1ncc(C(=O)c2ccccc2)c1N [RO1151248-000],potency estimated from few doses,"CDK7; compound concentrations: 100 nM and 1000 nM (sheet 'Samples'), CATDS: 3.2970650229379797E-2",0.492 µM
same,potency estimated from few doses,CDKL5,2.24 µM
same,potency estimated from few doses,"ERCC2; compound concentrations: 100 nM and 1000 nM (sheet 'Samples'), CATDS: 3.4220969225155197E-2",0.462 µM
same,potency estimated from few doses,"FER; compound concentrations: 100 nM and 1000 nM (sheet 'Samples'), CATDS: 3.2819446415030699E-2",0.496 µM
same,potency estimated from few doses,"PLK4; compound concentrations: 100 nM and 1000 nM (sheet 'Samples'), CATDS: 2.3524551530655802E-2",0.946 µM
same,potency estimated from few doses,"PRKAA1; compound concentrations: 100 nM and 1000 nM (sheet 'Samples'), CATDS: 2.2348662654876499E-2",1.06 µM
same,potency estimated from few doses,"PRKAG1; compound concentrations: 100 nM and 1000 nM (sheet 'Samples'), CATDS: 2.5293867995276598E-2",0.809 µM
same,potency estimated from few doses,"PRKCQ; compound concentrations: 100 nM and 1000 nM (sheet 'Samples'), CATDS: 1.77818646264679E-2",2.02 µM
same,potency estimated from few doses,"PTK2B; compound concentrations: 100 nM and 1000 nM (sheet 'Samples'), CATDS: 3.03657064915384E-2",0.568 µM
same,potency estimated from few doses,"PTK2; compound concentrations: 100 nM and 1000 nM (sheet 'Samples'), CATDS: 2.47359073742957E-2",0.848 µM
same,potency estimated from few doses,"RPS6KA6; compound concentrations: 100 nM and 1000 nM (sheet 'Samples'), CATDS: 3.3090095643126802E-2",0.489 µM
CC(C)Oc1ccc2c(-c3ccnc(Nc4ccc(N5CCN(C)CC5)cc4)n3)cnn2n1 [GW696155X],potency estimated from few doses,LATS1; [1],1.5 µM
same,potency estimated from few doses,MARK4; [1],1.8 µM
same,potency estimated from few doses,PLK4; [1],0.506 µM
same,potency estimated from few doses,PRKD2; [1],0.482 µM
same,potency estimated from few doses,PRKD3; [1],1.11 µM
NCC(NC(=O)c1cc(-c2cn[nH]c2)c(-c2ccnc3[nH]ccc23)s1)c1ccccc1.NCC(NC(=O)c1cc(-c2cn[nH]c2)c(-c2ccnc3[nH]ccc23)s1)c1ccccc1.O=C(O)C(F)(F)F.O=C(O)C(F)(F)F (stereo not drawn) [GSK1325775A],potency estimated from few doses,PRKCD; CATDS: 4.2478831197515603E-2,0.712 µM
same,potency estimated from few doses,"PRKCQ; compound concentrations: 100 nM and 1000 nM (sheet 'Samples'), CATDS: 3.02069836024773E-2",2.04 µM
O=C(O)C(F)(F)F.O=C(O)C(F)(F)F.O=c1[nH]ccc2nc(N[C@@H]3CCCNC3)nc(Nc3ccc(S(=O)(=O)N4CCOCC4)cc3)c12.O=c1[nH]ccc2nc(N[C@@H]3CCCNC3)nc(Nc3ccc(S(=O)(=O)N4CCOCC4)cc3)c12 [GSK2177277A],potency estimated from few doses,"FER; compound concentrations: 100 nM and 1000 nM (sheet 'Samples'), CATDS: 8.2739447120601401E-3",0.507 µM
same,potency estimated from few doses,"LATS1; compound concentrations: 100 nM and 1000 nM (sheet 'Samples'), CATDS: 1.48300039917603E-2",0.099 µM
same,potency estimated from few doses,"MARK4; compound concentrations: 100 nM and 1000 nM (sheet 'Samples'), CATDS: 1.7623267984443299E-2",0.068 µM
same,potency estimated from few doses,MYLK3,0.67 µM
same,potency estimated from few doses,"PIP4K2C; compound concentrations: 100 nM and 1000 nM (sheet 'Samples'), CATDS: 6.0874593504341903E-3",2.14 µM
same,potency estimated from few doses,"PLK4; compound concentrations: 100 nM and 1000 nM (sheet 'Samples'), CATDS: 9.3439650172966598E-3",0.337 µM
same,potency estimated from few doses,"PRKAA1; compound concentrations: 100 nM and 1000 nM (sheet 'Samples'), CATDS: 9.2771532951669705E-3",0.345 µM
same,potency estimated from few doses,"PRKAG1; compound concentrations: 100 nM and 1000 nM (sheet 'Samples'), CATDS: 1.7529215817932601E-2",0.0688 µM
same,potency estimated from few doses,PRKCD; CATDS: 1.08121865447726E-2,0.219 µM
same,potency estimated from few doses,"PRKCQ; compound concentrations: 100 nM and 1000 nM (sheet 'Samples'), CATDS: 6.3096913927369299E-3",1.71 µM
same,potency estimated from few doses,"PRKD2; compound concentrations: 100 nM and 1000 nM (sheet 'Samples'), CATDS: 1.40829388038229E-2",0.112 µM
same,potency estimated from few doses,"PRKD3; compound concentrations: 100 nM and 1000 nM (sheet 'Samples'), CATDS: 1.7898299297347601E-2",0.0659 µM
same,potency estimated from few doses,"PTK2B; compound concentrations: 100 nM and 1000 nM (sheet 'Samples'), CATDS: 2.4807788404782798E-2",0.0352 µM
same,potency estimated from few doses,"PTK2; compound concentrations: 100 nM and 1000 nM (sheet 'Samples'), CATDS: 7.5985318000446602E-3",0.7 µM
same,potency estimated from few doses,"RPS6KA6; compound concentrations: 100 nM and 1000 nM (sheet 'Samples'), CATDS: 8.3254992837084908E-3",0.496 µM
same,potency estimated from few doses,"STK10; compound concentrations: 100 nM and 1000 nM (sheet 'Samples'), CATDS: 9.0871108796095092E-3",0.369 µM
COc1cc(Nc2nccc(N3CCC(NC(=O)c4cccc(NC(C)=O)c4)C3)n2)cc(OC)c1OC (stereo not drawn) [GSK1379754A],potency estimated from few doses,"PIP4K2C; compound concentrations: 100 nM and 1000 nM (sheet 'Samples'), CATDS: 7.8975813686716995E-2",2.09 µM
CC(=O)N[C@@H](Cc1ccc(OP(=O)(O)O)cc1)C(=O)N[C@H]1CCC(=O)N2CCC[C@@H](C(=O)NCc3ccc(Cl)cc3)N2C1=O [RO0325308-000],potency estimated from few doses,CDK7; [1],0.0499 µM
same,potency estimated from few doses,ERCC2; [1],0.0394 µM
same,potency estimated from few doses,FER; [1],0.0595 µM
same,potency estimated from few doses,PIP4K2C; [1],1.27 µM
same,potency estimated from few doses,PLK4; [1],0.637 µM
same,potency estimated from few doses,PRKAA1; [1],0.801 µM
same,potency estimated from few doses,PRKAG1; [1],0.523 µM
same,potency estimated from few doses,PRKCQ; [1],0.785 µM
same,potency estimated from few doses,PTK2B; [1],0.367 µM
same,potency estimated from few doses,PTK2; [1],0.652 µM
same,potency estimated from few doses,RPS6KA6; [1],0.62 µM
CCn1c(-c2cccnc2O)nc2cnccc21 [SB-736715],potency estimated from few doses,DYRK1A,2.22 µM
same,potency estimated from few doses,"PIP4K2C; compound concentrations: 100 nM and 1000 nM (sheet 'Samples'), CATDS: 1.9889508399788002E-2",0.761 µM
same,potency estimated from few doses,"PLK4; compound concentrations: 100 nM and 1000 nM (sheet 'Samples'), CATDS: 1.6109346407018599E-2",1.12 µM
same,potency estimated from few doses,"PRKAG1; compound concentrations: 100 nM and 1000 nM (sheet 'Samples'), CATDS: 1.40543588651099E-2",1.49 µM
same,potency estimated from few doses,PRKCD; CATDS: 1.16308056787147E-2,2.39 µM
same,potency estimated from few doses,"PRKD2; compound concentrations: 100 nM and 1000 nM (sheet 'Samples'), CATDS: 1.32694977387129E-2",1.7 µM
same,potency estimated from few doses,"RPS6KA6; compound concentrations: 100 nM and 1000 nM (sheet 'Samples'), CATDS: 1.6792269740451799E-2",1.03 µM
CS(=O)(=O)CCn1c(=O)c(Oc2ccc(F)cc2F)cc2cnc(NC3CCOCC3)nc21 [RO5027956-000],potency estimated from few doses,CDK7; [1],0.349 µM
same,potency estimated from few doses,ERCC2; [1],0.317 µM
same,potency estimated from few doses,FER; [1],0.431 µM
same,potency estimated from few doses,MARK4; [1],1.95 µM
same,potency estimated from few doses,PIP4K2C; [1],0.462 µM
same,potency estimated from few doses,PLK4; [1],0.568 µM
same,potency estimated from few doses,PRKAA1; [1],1.21 µM
same,potency estimated from few doses,PRKAG1; [1],0.812 µM
same,potency estimated from few doses,PRKCQ; [1],0.998 µM
same,potency estimated from few doses,PTK2B; [1],0.417 µM
same,potency estimated from few doses,PTK2; [1],0.814 µM
same,potency estimated from few doses,RPS6KA6; [1],0.506 µM
same,potency estimated from few doses,STK10; [1],2.32 µM
